The nature of test [1]: Viability qHTS for spleen associated tyrosine kinase inhibitor (SYKi) naive MV4-11 cells (AID 1963823). Note: nearly all actives have a fitted effect of over 40% in size. Note: potency is the fitted concentration of half-maximal effect. The essentials:
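Cells: MV4-11, SYK inhibitor naive, 500 per well. Treatment: library compounds, 72 hr, 37 C, 5% CO2. Read-out: CellTiter-Glo luminescence after 10 min RT.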

The nature of test [2]: Viability qHTS for spleen associated tyrosine kinase inhibitor (SYKi) drug resistant MV4-11 cells (AID 1963824). Note: nearly all actives have a fitted effect of over 35% in size. Note: potency is the fitted concentration of half-maximal effect. The method, boiled down: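 CellTiter-Glo luminescence, read 10 min after reagent addition, reports viability after a 72 hr compound exposure. Cells are an MV4-11 line made resistant to SYK inhibition, seeded at 500 per well onto compound-containing plates.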
Test [3] can be described thus: Cellular viability qHTS for adrenocortical cancer (ACC) cell line SW-13 (AID 1963989).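 For activity (max response): cells grown in serum-free medium with ITS supplement; % is set by controls: 0 for no effect and ±100 for the full control effect.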 Note: nearly all actives have a fitted effect of over 65% in size. Note: potency is the fitted concentration of half-maximal effect. The note with it: SW-13 ACC cells viability, CellTiter-Glo, 48 h; activity (max response): active compounds read low. The method, boiled down: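 48 h treatment, SW-13 in ITS/DMEM serum-free; doses up to 46 uM; readout CellTiter-Glo luminescence; curve fit four-parameter logistic.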
Test [4] can be described thus: Cellular viability qHTS for adrenocortical cancer (ACC) cell line NCI-H295R (AID 1963990).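 Note: 0% = DMSO only wells and -100% = full killing with cytotoxic reference compound; nearly all actives have a fitted effect of over 60% in size.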 The essentials: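 Compound titrations (up to 46 uM final) are applied to NCI-H295R cultures for 48 h at 37C. Viable cell number is estimated by CellTiter-Glo signal, normalised to DMSO and doxorubicin controls.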
(Quantitative high-throughput screening tests each substance at several concentrations.)

The results in this text go back to PubChem BioAssay (NCATS).

Where “and” joins values, the source holds several entries; their conditions need not be identical. Identical values can stand only once. Inconclusive results are not listed. A number with no mark means an inactive call. Calls of active or inactive are those of the source. Calls come from the whole dose curve; as a rule, active = well fitted curve in the direction sought with a large enough effect; inconclusive = small, poorly fitted or top-dose-only effect, or another doubt; inactive = no such curve, though single readings can be large; an effect the other way counts as inactive or inconclusive.

For the compound `CCCCN(CCCC)CCCOC(=O)c1ccc(N)cc1`, the Potency entry in test [1] and in test [2] was “inactive” throughout. Also, the activity (max response) in test [3] was -3.65%.

As to `COc1ccccc1C(=O)Nc1cc2c(cc1N1CCCC1)n(C)c(=O)n2C`, the values for the Potency in test [1] and in test [2] were 8.2 µM (active) and 9.34 µM (active), respectively. For the same compound, the activity (max response) in test [3] was -26.1%.

Take `C=CC(=O)N1CCC(CNc2ncnc(N)c2-c2ccc(Oc3ccccc3)cc2)CC1`: the results for the Potency in test [1] and in test [2] were 5.9 µM (active) and 8.33 µM (active), respectively. Besides, the activity (max response) in test [3] was -22.9%.

Consider `O=C(Nc1ccc(OC(F)(F)Cl)cc1)c1cnc(N2CC[C@@H](O)C2)c(-c2ccn[nH]2)c1`, for which the values for the Potency in test [1], in test [2] and in test [3] were 5.9 µM (active), 6.61 µM (active) and 20 µM (active), respectively.

With `C=C1CCC2[C@](C)(CO)C(O)CC[C@]2(C)C1C/C=C1/C(=O)OCC1O` (stereo partly drawn), the Potency in test [1] is 3.32 µM (active); in test [2], 2.63 µM (active); in test [3], 25.1 µM (active).

Regarding `CC(C(O)c1ccccc1)N(C)CCOC(c1ccccc1)c1ccccc1` (stereo not drawn), the Potency in test [1] was 9.2 µM (active); in test [2], 8.2 µM (active); in test [3] it was 20.6 µM (active).

With `COc1cc(C(=O)OC(COCCC(C)C)CN2CCOCC2)cc(OC)c1OC` (stereo not drawn), the Potency result in test [1] and in test [2] was “inactive” in each case. Further, the activity (max response) in test [3] was 9.82%.

For `C=C1[C@H](OC(=O)/C=C(\C)CC)C[C@@H](C(C)C)[C@@H]2[C@H]([C@@H](C)OC(C)=O)C(=O)C[C@@H]12`, the Potency in test [1] is 14.8 µM (active); in test [2], 13.2 µM (active). For the same compound, the activity (max response) in test [3] was 6.72%.

Consider `CC(C)C[C@H](NC(=O)[C@H](Cc1ccccc1)NC(=O)OCc1ccccc1)C(=O)C=O`, for which the Potency in test [1] was 23.5 µM (active); in test [2], 20.9 µM (active). In test [3], the activity (max response) was -18.6%.

On to `C[C@]12C=CC(=O)C=C1CC[C@H]1[C@@H]3C[C@@H](O)[C@](O)(C(=O)CO)[C@@]3(C)C[C@H](O)[C@@]12F`, for which the Potency entry in test [1] and in test [2] was “inactive” each time. Further, in test [3], the activity (max response) is 4.79%.

In the case of `O=C1NC(=O)/C(=C/c2cccc(C(F)(F)F)c2)S1`, the Potency entry in test [1] and in test [2] was “inactive” each time. Further, in test [3], the Potency is 25.1 µM (active).

As to `CN(C)CCOc1ccccc1Cc1ccccc1`, the Potency result in test [1] and in test [2] was “inactive” each time. Also, the activity (max response) in test [3] is 9.36%.

`C=CCNc1c(O)cc2c(O)c1C[C@@H](C)C[C@H](OC)[C@H](O)[C@@H](C)/C=C(/C)[C@H](OC(N)=O)[C@@H](OC)/C=C\C=C(\C)C(=O)N2`: the Potency is 0.132 µM (active) in test [1], 0.417 µM (active) in test [2] and 3.16 µM (active) in test [3].

Regarding `CC(C)(O)CNc1ncc(-c2ccnc(Nc3ccncc3)n2)c(CC2CC2)n1`, the Potency in test [1] was 1.48 µM (active); in test [2], 1.18 µM (active); in test [3], 14.1 µM (active).

On to `CC(C)C[C@H](CO)Nc1nc(S[C@@H](C)c2ccccc2)nc2nc(N)sc12`, for which the Potency in test [1] is 14.6 µM (active); in test [2] it was 6.61 µM (active); in test [3] it was 31.6 µM (active).

As for `NC(=NCCCCCCN=C(N)/N=C(\N)Nc1ccc(Cl)cc1)/N=C(\N)Nc1ccc(Cl)cc1`, the Potency in test [1] is 5.31 µM (active) and 1.84 µM (active); in test [2] it was 2.99 µM (active) and 1.64 µM (active); in test [3] it was 5.17 µM (active).

As to `Cc1ccc(-n2nc(C(C)(C)C)cc2NC(=O)NCc2cc(F)ccc2Oc2ccc3c(cnn3CCO)c2)cc1`, the Potency in test [1] is 9.34 µM (active); in test [2], 10.3 µM (active); in test [3] it was 17.8 µM (active).

As for `c1ccc(-c2oc3ncnc(NC[C@@H]4CCCO4)c3c2-c2ccccc2)cc1`, the figures for the Potency in test [1] and in test [2] were 9.2 µM (active) and 13 µM (active), respectively. For the same compound, in test [3], the activity (max response) was -50.5%.

For `COC(=O)/C=C/C(=O)N(O)CCCCNCc1ccc(COC(=O)Nc2cccc3ccccc23)cc1`, the figures for the Potency in test [1] and in test [2] were 7.31 µM (active) and 6.51 µM (active), respectively. For the same compound, the activity (max response) in test [3] is -10.5%.

Consider `CN(C)CCN1C(=O)c2cccc3cc(NC(N)=O)cc(c23)C1=O`, for which the Potency was 4.17 µM (active) in test [1], 4.17 µM (active) in test [2] and 17.8 µM (active) in test [3].

As for `Cc1nc(NC(=O)N2CCC[C@H]2C(N)=O)sc1-c1csc(C(C)(C)C)n1`, the Potency in test [1] and in test [2] was 7.42 µM (active) throughout. In test [3], the activity (max response) is -23.3%.

On to `Cc1cccc(C)c1NC(=O)CN1CCN(CCCC(c2ccc(F)cc2)c2ccc(F)cc2)CC1`, for which the Potency in test [1] is 10.6 µM (active); in test [2] it was 8.41 µM (active). Besides, the activity (max response) in test [3] is -13.9%.

On to `CC(C(=O)O)c1ccc2c(c1)[nH]c1ccc(Cl)cc12` (stereo not drawn), for which the Potency entry in test [1] and in test [2] was “inactive” throughout. For the same compound, in test [3], the activity (max response) was -19.1%.

Take `Cc1cc(OCCOCC[N+](C)(C)Cc2ccccc2)ccc1C(C)(C)CC(C)(C)C`: the Potency was 3.35 µM (active) in test [1], 2.66 µM (active) in test [2] and 5.8 µM (active) in test [3].

Turning to `CCN(CC)C(=O)N1CCN(C)CC1`, the Potency entry in test [1] and in test [2] was “inactive” each time. Moreover, in test [3], the activity (max response) was -0.284%.

For `CC1=C(c2ccc(O)cc2)[C@H](c2ccc(OCCN3CCCCC3)cc2)Oc2cc(O)ccc21`, the Potency in test [1] and in test [2] was 8.33 µM (active) throughout. Besides, the activity (max response) in test [3] is -12%.

As to `CCCCCCCCCCCCCC[N+](C)(C)Cc1ccccc1`, the Potency was 2.99 µM (active) in test [1], 3.35 µM (active) in test [2] and 6.51 µM (active) in test [3].

For `CCCCOC(=O)CCCCCCCCC(=O)OCCCC`, the Potency result in test [1] and in test [2] was “inactive” throughout. The activity (max response) in test [3] was 11.1%.

`O=C(O)CCCc1ccccc1`: the Potency entry in test [1], in test [2] and in test [4] was “inactive” throughout. In addition, the activity (max response) in test [3] is 16.4%.
